PubChem BioAssay

What follows are molecules tested against Torsin-1A (Homo sapiens) (UniProt O14656) (assay: torsin A binders from cell lysate, primary screen, small-molecule microarray, wild-type, 635/667 nm (AID 1149)). Details: COS7 hTOR1A-WT lysate, 635 nm fluorescence, higher = more signal.
Sequence of Torsin-1A (Homo sapiens) (O14656 whole entry, looked up): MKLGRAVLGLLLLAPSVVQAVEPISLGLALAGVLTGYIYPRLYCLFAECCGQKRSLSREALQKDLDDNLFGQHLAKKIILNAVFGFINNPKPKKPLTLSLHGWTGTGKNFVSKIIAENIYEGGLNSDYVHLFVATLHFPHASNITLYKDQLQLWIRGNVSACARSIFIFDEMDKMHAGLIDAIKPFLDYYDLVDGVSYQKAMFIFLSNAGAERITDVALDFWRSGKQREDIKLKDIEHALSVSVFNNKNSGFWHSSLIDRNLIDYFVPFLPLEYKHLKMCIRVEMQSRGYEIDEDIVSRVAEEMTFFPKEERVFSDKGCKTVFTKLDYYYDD

Compound | composite z-score
CC(C)C(=C=CC[C@@H](O)c1ccc(OCCO)cc1)CCO | -0.0298
CC#CCO[Si](C#CCCCCCC)(C(C)C)C(C)C | -1.46
CN(C)CCCC[C@@H]1NC(=O)[C@H]2C[C@@H](C(=O)NCc3ccc(F)cc3)[C@@H](c3ccc(O)cc3)N2C1=O | 1.12
CC(C)N1CC=CC23O[C@@H]4C=CCCOC(=O)C4[C@H]2C(=O)N(CCCCCO)[C@@H]3C1=O (stereo not given in full) | -1.35
COCCOC(=O)N1C(=O)[C@@]2(c3ccccc31)[C@H](C(=O)N1CCCCCCC1)[C@H]1C(=O)O[C@H](c3ccccc3)[C@H](c3ccccc3)N1[C@@H]2c1ccc(O)cc1 | 2.14
C#CCN([C@H](/C=C/C1CC1)[C@@H](O)Cc1ccccc1)[C@@H](Cc1ccccc1)C(=O)OC | 0.0515
COC(=O)[C@@]1(Cc2ccc(F)cc2)[C@H]2c3cc(C(=O)N(C)C)n(CCn4cc([N+](=O)[O-])nc4C)c3C[C@H]2CN1C(=O)c1ccccc1 | -0.0611
CCOC(=O)C[C@H]1[C@H](OC(=O)Cc2ccc3c(c2)OCO3)[C@@H](NC(=O)c2ccccc2)c2cc(OCCCO)ccc2N1C(=O)Cc1ccc(OC)cc1 | 0.693
C[N+](C)(C)CCCC[C@@H]1NC(=O)[C@H]2C[C@@H](C(=O)NCCCCCNC(=O)CS)[C@@H](c3ccc(O)cc3)N2C1=O | 0.327
CN1C(=O)[C@]2(CCS(=O)(=O)c3ccccc3)N=C(c3ccc(OCCCO)cc3)O[C@@H]2c2ccccc21 | 0.0148
O=C1O[C@@H](c2ccccc2)[C@@H](c2ccccc2)N2[C@@H](c3ccc(OCCO)cc3)[C@]3(C(=O)Nc4ccc(C#CCCO)cc43)[C@@H](C(=O)Nc3nc4ccccc4s3)[C@H]12 | 0.222
COCCn1c(C(=O)N2CCCC2)cc2c1C[C@H]1CN(C(=O)c3ccccc3)[C@@](Cc3ccccc3)(C(=O)OC)[C@@H]21 | 0.22
CC(C)(C)N1CC=CC23O[C@@H]4/C=C\CCCOC(=O)C4[C@H]2C(=O)N(CCCCCCO)[C@@H]3C1=O (stereo not given in full) | 0.467
CCCC[C@@H](O)C1=C(COC)Cn2c(=O)n(-c3ccccc3)c(=O)n2[C@H]1CO | -0.527
COC(=O)[C@@H]1N=C(c2ccc(OCCCO)cc2)O[C@@H]1c1ccccc1CN=[N+]=[N-] | -1.73
CN1C=C(C(=O)OCCS(C)(=O)=O)C(C(=O)OCCS(C)(=O)=O)=CC(CCCO)=CC1c1ccc(CN2CCCC2)cc1 (stereo not given) | 0.244
COCCOC(=O)N1C(=O)[C@@]2(c3ccccc31)[C@H](C(N)=O)[C@H]1C(=O)O[C@H](c3ccccc3)[C@H](c3ccccc3)N1[C@@H]2c1ccc(OCCO)cc1 | 1.13
CC(C)CNC(=O)[C@@H]1c2ccccc2C(=O)N(C(C)C)[C@H]1c1ccc(CO)cc1 | 1.13

Compound | composite z-score
CC(C)c1ccc(NN2C(C(O)C(C)C)C=CC3C(=O)N(c4ccccc4)C(=O)C32)cc1 (stereo not given) | -0.317
COCCOC(=O)N1C(=O)[C@@]2(c3cc(C#CCC(C(=O)OC)C(=O)OC)ccc31)[C@H](C(=O)N1CCCCCCC1)[C@H]1C(=O)O[C@H](c3ccccc3)[C@H](c3ccccc3)N1[C@@H]2c1ccccc1OCCO | 1.27
O=C(NCCO)C1=C[C@H](Oc2ccccc2I)[C@@H](O)[C@H](NCc2ccc(F)cc2)C1 | 0.693
COC(=O)Cn1c(C(=O)N(C)C)cc2c1C[C@H]1CN(C(=O)c3ccccc3)[C@@](Cc3ccc(OC)cc3)(C(=O)OC)[C@@H]21 | 0.244
[N-]=[N+]=NCc1ccccc1C[C@]1(C(=O)NCc2ccccc2)N=C(c2ccc(OCCCO)cc2)O[C@H]1c1ccccc1CN=[N+]=[N-] | 0.135
CC(=O)NCCCC[C@@H]1NC(=O)[C@H]2C[C@@H](C(=O)NCCCCCC[N+](C)(C)C)[C@@H](c3ccc(O)cc3)N2C1=O | 1.4
[N-]=[N+]=NCc1ccccc1C[C@]1(C(=O)N2CCCCC2)N=C(c2ccc(OCCCO)cc2)O[C@H]1c1ccccc1 | 0.81
COc1ccc(CCNC(=O)[C@@]2(Sc3ccc(C)cc3)CC(=O)N(C(C)C)[C@@H]2c2ccc(CO)cc2)cc1 | 0.939
COC(=O)C(CC#Cc1ccc2c(c1)[C@]1(C(=O)N2)[C@H](c2ccc(O)cc2)N2[C@H](c3ccccc3)[C@H](c3ccccc3)OC(=O)[C@H]2[C@@H]1C(=O)N1CCc2cc(OC)c(OC)cc2C1)C(=O)OC | 0.966
COc1ccccc1CN1C(=O)c2ccccc2[C@](Cc2ccccc2I)(C(=O)NCCCN(C)C)[C@@H]1c1ccc(CO)cc1 | -0.26
CN1C(=O)C2C(C1=O)C1C=C(c3ccc(CO)cc3)C2C(c2cccs2)N1C (stereo not given) | 0.233
NCCCC[C@@H]1NC(=O)[C@H]2C[C@@H](C(=O)NCc3ccc(F)cc3)[C@@H](c3cccc(OCCO)c3)N2C1=O | 0.608
CC(C)(C)OC(=O)CC[C@]1(C(=O)N2CCOCC2)N=C(c2ccc(OCCCO)cc2)O[C@H]1c1ccccc1CN=[N+]=[N-] | 1.12
CC(C)[C@@H](C(=O)O)n1cc(-c2ccccc2)nn1 | 0.466
NCCCC[C@@H]1NC(=O)[C@H]2C[C@@H](C(=O)NCc3ccc(F)cc3)[C@@H](c3ccc(O)cc3)N2C1=O | 1.18
O=C1OCCC=C[C@H]2OC34C=CCN(c5ccc(Cl)cc5)C(=O)[C@H]3N(CCO)C(=O)[C@@H]4C12 (stereo not given in full) | -1.97
O=C1O[C@@H](c2ccccc2)[C@@H](c2ccccc2)N2[C@@H](c3ccc(O)cc3)[C@]3(C(=O)Nc4ccc(C#CC5=CCCCC5)cc43)[C@@H](C(=O)N3CCCCCCC3)[C@H]12 | 1.12
